Experimental data published in PubChem BioAssay (EPA / NIEHS).
Records with an inconclusive call do not appear. Activity calls are given as the source filed them. Rule for the calls, unless noted: active = hit-call score of the fitted dose curve at least 0.9, where 1 is the maximum; inconclusive = response in the unintended direction; inactive = score below 0.9.

Experiments:
[1] = ATG_TAL_CIS: Attagene CIS-FACTORIAL HepG2 Assay for human TAL Basal Promoter (AID 2282966; active = hit-call score of the fitted dose curve at least 0.9, where 1 is the maximum; inactive = score below 0.9;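 note: background control endpoint measuring basal TAL promoter reporter mRNA not a specific factor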); settings: HepG2 Attagene cis-factorial TAL promoter reporter; actives raise or lower the signal
Method in brief: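 After 24 hours of chemical exposure, transfected HepG2 cells yielded RNA that was converted to 6-FAM-labelled, HpaI-digested reporter fragments for capillary electrophoresis. Values derive from bidirectional fitting against DMSO controls.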

[2] = ATG_TGFb_CIS: Attagene CIS-FACTORIAL HepG2 Assay for human Transforming Growth Factor (TGF) (AID 2282967; active = hit-call score of the fitted dose curve at least 0.9, where 1 is the maximum; inactive = score below 0.9); settings: HepG2 Attagene CIS TGFb reporter, mRNA transcription; actives raise or lower the signal
Method in brief: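 Endogenous TGFB1-linked transcription factor activity read as reporter mRNA via RT-PCR and capillary electrophoresis, 24 h after dosing transiently transfected HepG2 cells. Gain or loss of signal fitted relative to DMSO.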

[3] = target: Estrogen receptor (Homo sapiens) (UniProt P03372); test: ATG_ERa_TRANS: Attagene TRANS-FACTORIAL HepG2 Assay for human Estrogen Receptor alpha (ERa) (AID 2282970); settings: HepG2 Attagene TRANS ERa GAL4 reporter, mRNA
Method in brief: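 Liver-derived HepG2 cells expressing chimeric nuclear receptor-Gal4 proteins from transient transfection were exposed for 24 hours. Gain of reporter mRNA signal versus DMSO, read by capillary electrophoresis of FAM-labelled PCR products, was recorded.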

[4] = ATG_M_19_TRANS: Attagene TRANS-FACTORIAL HepG2 Assay for M19 Transcription Factor (Internal Marker) (AID 2282974); settings: HepG2 Attagene TRANS-FACTORIAL M19 internal marker reporter
Method in brief: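 Fluorescence of 6-FAM-labelled reporter cDNA fragments, separated by capillary electrophoresis, served as the readout. These derived from HepG2 cells carrying transfected GAL4-UAS reporter units after 24 h dosing, with DMSO as negative control.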

[5] = target: Oxysterols receptor LXR-beta (Homo sapiens) (UniProt P55055); test: ATG_LXRb_TRANS: Attagene TRANS-FACTORIAL HepG2 Assay for human Liver X Receptor beta (LXRb) (AID 2282981); settings: HepG2 Attagene TRANS GAL4-LXRb reporter, mRNA
Method in brief: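 Multiplexed reporter assay, HepG2, 24 h dosing. Fluorescence of labelled RT-PCR products after capillary electrophoresis gives transcript level; positive fitting direction relative to DMSO.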

[6] = target: Hepatocyte nuclear factor 4-alpha (Homo sapiens) (UniProt P41235); test: ATG_HNF4a_TRANS: Attagene TRANS-FACTORIAL HepG2 Assay for human Hepatocyte Nuclear Factor 4 alpha (HNF4a) (AID 2282982); settings: HepG2 HNF4a transactivation reporter, mRNA readout
Method in brief: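 Endpoint reflects transcriptional activation of a GAL4-UAS reporter by an HNF4a-GAL4 chimera in transfected HepG2 cells, 24 h post-dosing. Fluorescence from RT-PCR products separated by capillary electrophoresis; DMSO baseline.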

[7] = ATG_M_06_TRANS: Attagene TRANS-FACTORIAL HepG2 Assay for M06 Transcription Factor (Internal Marker) (AID 2282983); settings: HepG2 Attagene TRANS M06 internal marker reporter
Method in brief: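 Background control endpoint: reporter mRNA from transiently transfected HepG2 after 24 h dosing, detected by RT-PCR with capillary electrophoresis fluorescence. Analysed for gain versus DMSO.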

[8] = ATG_M_32_TRANS: Attagene TRANS-FACTORIAL HepG2 Assay for M32 Transcription Factor (Internal Marker) (AID 2282984); settings: HepG2 Attagene TRANS M32 internal marker reporter
Method in brief: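 Internal-marker readout from a multiplexed transcription reporter panel. HepG2 cells were transfected with GAL4-UAS reporter units, treated 24 hours, and reporter transcript levels determined by fluorescence after RT-PCR and capillary separation.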

[9] = target: Transcriptional activator Myb (Homo sapiens) (UniProt P10242); test: ATG_Myb_CIS: Attagene CIS-FACTORIAL HepG2 Assay for human Myeloblastosis (Myb) Proto-Oncogene Transcription Factor (AID 2282986; active = hit-call score of the fitted dose curve at least 0.9, where 1 is the maximum; inactive = score below 0.9); settings: HepG2 Attagene CIS-FACTORIAL Myb reporter transcription; actives raise or lower the signal
Method in brief: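 Reporter transcript levels, quantified by fluorescent RT-PCR and capillary electrophoresis, serve as the read-out. Transfected HepG2 cells carrying cis-promoter reporter units are dosed for 24 hours, and curves are fitted bidirectionally against DMSO controls.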

[10] = target: Nuclear respiratory factor 1 (Homo sapiens) (UniProt Q16656); test: ATG_NRF1_CIS: Attagene CIS-FACTORIAL HepG2 Assay for human Nuclear Respiratory Factor 1 (NRF1) Orphan Gene (AID 2282987; active = hit-call score of the fitted dose curve at least 0.9, where 1 is the maximum; inactive = score below 0.9); settings: HepG2 NRF1 cis-element reporter, Attagene multiplex; actives raise or lower the signal
Method in brief: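 Multiplexed cis-reporter assay, HepG2 cells, 24 h treatment. Total RNA → oligo(dT) RT → PCR with reporter-specific primers → 6-FAM primer extension → HpaI cut → CE. Bidirectional fit vs DMSO.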

[11] = target: Nuclear receptor subfamily 1 group I member 3 (Homo sapiens) (UniProt Q14994); test: ATG_CAR_TRANS: Attagene TRANS-FACTORIAL HepG2 Assay for human Constitutive Androstane Receptor (CAR) (AID 2282969); settings: HepG2 Attagene TRANS-FACTORIAL CAR reporter;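 note: activators raise reporter mRNA above DMSO so AC50 marks induction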
Method in brief: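 Transiently transfected HepG2, multiplex TRANS reporters (CAR-Gal4 chimera driving GAL4-UAS reporter). 24 h dosing. Readout: reporter transcript by RT-PCR + capillary electrophoresis, fluorescence intensity; positive direction vs DMSO.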

[12] = target: X-box-binding protein 1 (Homo sapiens) (UniProt P17861); test: ATG_Xbp1_CIS: Attagene CIS-FACTORIAL HepG2 Assay for human X-box Binding Protein 1 (XBP1) (AID 2282972; active = hit-call score of the fitted dose curve at least 0.9, where 1 is the maximum; inactive = score below 0.9); settings: HepG2 XBP1 cis-element reporter, Attagene multiplex; actives raise or lower the signal
Method in brief: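 Changes in reporter transcript abundance, read by RT-PCR and capillary electrophoresis, reflect endogenous transcription factor activity. Transfected HepG2 cells received compound for 24 hours; DMSO defined baseline for bidirectional analysis.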

[13] = ATG_GAL4_TRANS: Attagene TRANS-FACTORIAL HepG2 Assay for GAL4 (Internal Marker) (AID 2282976); settings: HepG2 Attagene TRANS GAL4 internal marker reporter
Method in brief: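 First, HepG2 cells were transfected with reporter units under GAL4-UAS control. Next, they were treated with chemical for 24 h. Finally, RNA was reverse-transcribed, PCR-amplified, FAM-labelled and resolved by capillary electrophoresis, with induction scored against DMSO.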

[14] = target: Oxysterols receptor LXR-alpha (Homo sapiens) (UniProt Q13133); test: ATG_LXRa_TRANS: Attagene TRANS-FACTORIAL HepG2 Assay for human Liver X Receptor alpha (LXRa) (AID 2282980); settings: HepG2 Attagene TRANS reporter, LXRa transactivation
Method in brief: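 Transfect HepG2 with GAL4-UAS multiplex reporter constructs (TRANS format, chimeric receptor-GAL4); treat 24 h; extract RNA, reverse-transcribe, PCR-amplify, FAM-label, HpaI-digest; resolve fragments by capillary electrophoresis. Upward response vs DMSO.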

[15] = target: Nuclear receptor subfamily 4 group A member 2 (Homo sapiens) (UniProt P43354); test: ATG_NURR1_TRANS: Attagene TRANS-FACTORIAL HepG2 Assay for human Nuclear Receptor Related Protein 1 (NURR1) (AID 2282985); settings: HepG2 Attagene TRANS reporter, mRNA readout
Method in brief: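 Endpoint: reporter mRNA increase relative to DMSO. HepG2 cells transfected with reporter units, treated 24 h; RNA processed by RT-PCR, labelling, HpaI digestion and capillary electrophoresis.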

[16] = target: Steroid hormone receptor ERR1 (Homo sapiens) (UniProt P11474); test: ATG_ERRa_TRANS: Attagene TRANS-FACTORIAL HepG2 Assay for human Estrogen-Related Receptor alpha (ERRa) (AID 2282971); settings: HepG2 Attagene TRANS reporter, ERRa transactivation
Method in brief: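 Reporter transcript induction was quantified by RT-PCR and capillary electrophoresis of FAM-labelled, HpaI-cut products after 24 h treatment of HepG2 cells carrying transiently transfected GAL4-UAS reporter units and an exogenous ERRa-Gal4 fusion; activity scored as increase over DMSO.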

[17] = target: Estrogen-related receptor gamma (Homo sapiens) (UniProt P62508); test: ATG_ERRg_TRANS: Attagene TRANS-FACTORIAL HepG2 Assay for human Estrogen-Related Receptor gamma (ERRg) (AID 2282977); settings: HepG2 Attagene TRANS reporter, ERRg transactivation;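 note: hits increase reporter signal over DMSO so potencies reflect activators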
Method in brief: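 Exogenous NR-Gal4 chimera activity measured as reporter transcript induction after 24 h in transiently transfected HepG2 cells. RNA reverse-transcribed, PCR-amplified, 6-FAM-labelled and resolved by capillary electrophoresis; increase over DMSO baseline.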

[18] = target: Glucocorticoid receptor (Homo sapiens) (UniProt P04150); test: ATG_GR_TRANS: Attagene TRANS-FACTORIAL HepG2 Assay for human Glucocorticoid Receptor (GR) (AID 2282978); settings: HepG2 Attagene TRANS GR reporter, mRNA transcription;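 note: activators score as hits since higher reporter transcript over DMSO is fitted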
Method in brief: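 Fluorescent capillary-electrophoresis quantitation of reporter mRNA is the readout, taken 24 h after dosing human HepG2 cells carrying transiently transfected GAL4-UAS reporter units activated by chimeric NR-GAL4 fusions; activity scored as induction over DMSO.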

Measured: AC50

Hepatocyte nuclear factor 4-alpha (Homo sapiens), sequence (P41235 whole entry, looked up, the tested form may be a part): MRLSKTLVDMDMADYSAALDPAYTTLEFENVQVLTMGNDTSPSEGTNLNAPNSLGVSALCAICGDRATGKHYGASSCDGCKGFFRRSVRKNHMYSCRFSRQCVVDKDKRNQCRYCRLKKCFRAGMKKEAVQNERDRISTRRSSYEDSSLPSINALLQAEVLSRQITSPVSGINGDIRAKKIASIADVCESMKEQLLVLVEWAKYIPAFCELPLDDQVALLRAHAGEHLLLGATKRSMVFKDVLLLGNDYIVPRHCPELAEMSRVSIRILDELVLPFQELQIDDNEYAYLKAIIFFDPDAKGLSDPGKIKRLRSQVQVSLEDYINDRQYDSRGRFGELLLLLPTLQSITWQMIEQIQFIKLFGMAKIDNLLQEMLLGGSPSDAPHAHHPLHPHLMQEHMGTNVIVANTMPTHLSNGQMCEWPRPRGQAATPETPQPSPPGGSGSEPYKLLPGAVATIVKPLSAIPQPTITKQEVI
Transcriptional activator Myb (Homo sapiens), sequence (P10242 whole entry, looked up): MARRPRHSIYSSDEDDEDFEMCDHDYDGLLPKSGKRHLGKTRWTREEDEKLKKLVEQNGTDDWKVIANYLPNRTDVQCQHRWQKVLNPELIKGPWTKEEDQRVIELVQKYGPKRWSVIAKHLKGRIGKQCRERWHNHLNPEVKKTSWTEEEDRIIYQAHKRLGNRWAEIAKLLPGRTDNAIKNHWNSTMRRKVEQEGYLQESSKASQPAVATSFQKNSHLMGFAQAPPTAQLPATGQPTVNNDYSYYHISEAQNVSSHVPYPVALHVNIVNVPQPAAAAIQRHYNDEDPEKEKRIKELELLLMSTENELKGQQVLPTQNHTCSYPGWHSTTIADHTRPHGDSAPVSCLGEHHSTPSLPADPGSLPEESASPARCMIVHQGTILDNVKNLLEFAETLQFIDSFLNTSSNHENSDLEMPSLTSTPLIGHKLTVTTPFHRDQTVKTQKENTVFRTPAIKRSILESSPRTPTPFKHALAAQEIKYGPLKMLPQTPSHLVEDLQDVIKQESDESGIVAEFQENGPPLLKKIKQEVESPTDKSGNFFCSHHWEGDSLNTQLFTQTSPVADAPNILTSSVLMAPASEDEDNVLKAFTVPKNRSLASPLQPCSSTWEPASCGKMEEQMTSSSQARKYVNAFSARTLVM
Nuclear respiratory factor 1 (Homo sapiens), sequence (Q16656 whole entry, looked up): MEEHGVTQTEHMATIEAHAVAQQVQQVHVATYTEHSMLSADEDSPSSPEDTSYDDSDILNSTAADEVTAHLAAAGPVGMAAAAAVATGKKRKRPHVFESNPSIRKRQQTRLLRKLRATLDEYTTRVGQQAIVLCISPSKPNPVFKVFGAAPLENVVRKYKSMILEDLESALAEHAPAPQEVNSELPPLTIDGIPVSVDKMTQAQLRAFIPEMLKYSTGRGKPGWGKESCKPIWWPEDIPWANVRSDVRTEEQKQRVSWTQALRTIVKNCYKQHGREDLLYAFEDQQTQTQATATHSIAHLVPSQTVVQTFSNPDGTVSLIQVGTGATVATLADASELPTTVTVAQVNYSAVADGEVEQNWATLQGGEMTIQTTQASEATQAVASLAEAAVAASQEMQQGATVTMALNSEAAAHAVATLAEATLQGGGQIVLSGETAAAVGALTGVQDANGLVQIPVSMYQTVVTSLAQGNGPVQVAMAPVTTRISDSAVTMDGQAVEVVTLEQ
Estrogen receptor (Homo sapiens), sequence (P03372 whole entry, looked up, the tested form may be a part): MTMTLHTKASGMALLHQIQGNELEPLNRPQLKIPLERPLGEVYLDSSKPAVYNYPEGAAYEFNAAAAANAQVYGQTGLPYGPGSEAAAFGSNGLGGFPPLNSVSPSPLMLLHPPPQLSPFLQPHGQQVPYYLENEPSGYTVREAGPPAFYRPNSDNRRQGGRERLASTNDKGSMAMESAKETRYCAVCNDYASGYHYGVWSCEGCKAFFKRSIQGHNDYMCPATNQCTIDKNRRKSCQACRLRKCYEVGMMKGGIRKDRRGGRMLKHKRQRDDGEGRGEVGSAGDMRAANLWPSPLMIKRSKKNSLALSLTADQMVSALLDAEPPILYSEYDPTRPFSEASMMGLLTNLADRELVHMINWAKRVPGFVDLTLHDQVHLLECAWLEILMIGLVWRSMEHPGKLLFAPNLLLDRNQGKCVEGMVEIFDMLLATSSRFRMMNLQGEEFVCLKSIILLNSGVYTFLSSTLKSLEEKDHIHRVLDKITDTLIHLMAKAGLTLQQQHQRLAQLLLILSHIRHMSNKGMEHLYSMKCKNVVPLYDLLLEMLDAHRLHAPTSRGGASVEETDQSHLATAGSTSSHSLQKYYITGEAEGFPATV
Oxysterols receptor LXR-alpha (Homo sapiens), sequence (Q13133 whole entry, looked up, the tested form may be a part): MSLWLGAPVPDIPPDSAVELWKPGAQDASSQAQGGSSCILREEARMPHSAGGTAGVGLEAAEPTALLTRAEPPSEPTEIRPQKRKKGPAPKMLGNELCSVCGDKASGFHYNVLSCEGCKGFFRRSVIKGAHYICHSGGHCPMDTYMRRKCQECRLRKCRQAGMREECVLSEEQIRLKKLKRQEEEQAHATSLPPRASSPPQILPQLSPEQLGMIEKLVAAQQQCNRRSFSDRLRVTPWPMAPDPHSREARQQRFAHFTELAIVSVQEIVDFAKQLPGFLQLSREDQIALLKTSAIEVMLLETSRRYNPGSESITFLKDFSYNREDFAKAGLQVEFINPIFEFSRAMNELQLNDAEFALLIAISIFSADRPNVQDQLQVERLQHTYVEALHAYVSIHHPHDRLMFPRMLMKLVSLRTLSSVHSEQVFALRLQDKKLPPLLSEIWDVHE
Nuclear receptor subfamily 4 group A member 2 (Homo sapiens), sequence (P43354 whole entry, looked up): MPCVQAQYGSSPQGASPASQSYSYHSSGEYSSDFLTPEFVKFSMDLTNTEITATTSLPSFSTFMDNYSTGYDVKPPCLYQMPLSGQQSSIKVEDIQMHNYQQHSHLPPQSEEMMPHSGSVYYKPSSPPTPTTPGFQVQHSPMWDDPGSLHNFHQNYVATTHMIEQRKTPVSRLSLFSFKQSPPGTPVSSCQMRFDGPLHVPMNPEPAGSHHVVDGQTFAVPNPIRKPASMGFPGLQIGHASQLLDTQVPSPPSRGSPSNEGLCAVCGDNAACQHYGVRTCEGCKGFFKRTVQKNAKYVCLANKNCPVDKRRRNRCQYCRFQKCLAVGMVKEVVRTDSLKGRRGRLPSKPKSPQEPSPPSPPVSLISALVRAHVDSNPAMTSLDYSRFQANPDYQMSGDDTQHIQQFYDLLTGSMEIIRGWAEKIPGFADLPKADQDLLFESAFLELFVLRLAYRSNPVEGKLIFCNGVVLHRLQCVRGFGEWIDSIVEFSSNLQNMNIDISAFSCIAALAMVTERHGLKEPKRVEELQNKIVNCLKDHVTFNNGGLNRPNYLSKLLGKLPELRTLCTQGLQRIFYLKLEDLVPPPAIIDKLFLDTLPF
Nuclear receptor subfamily 1 group I member 3 (Homo sapiens), sequence (Q14994 whole entry, looked up, the tested form may be a part): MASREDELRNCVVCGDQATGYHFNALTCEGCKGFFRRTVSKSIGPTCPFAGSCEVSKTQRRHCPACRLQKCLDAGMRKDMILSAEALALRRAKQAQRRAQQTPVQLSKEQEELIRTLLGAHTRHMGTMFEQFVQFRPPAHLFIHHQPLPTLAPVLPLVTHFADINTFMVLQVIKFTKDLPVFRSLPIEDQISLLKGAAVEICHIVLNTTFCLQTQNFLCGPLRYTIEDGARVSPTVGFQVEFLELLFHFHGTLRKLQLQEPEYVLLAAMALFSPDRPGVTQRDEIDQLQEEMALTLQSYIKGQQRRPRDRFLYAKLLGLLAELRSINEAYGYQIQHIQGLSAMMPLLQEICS
Glucocorticoid receptor (Homo sapiens), sequence (P04150 whole entry, looked up, the tested form may be a part): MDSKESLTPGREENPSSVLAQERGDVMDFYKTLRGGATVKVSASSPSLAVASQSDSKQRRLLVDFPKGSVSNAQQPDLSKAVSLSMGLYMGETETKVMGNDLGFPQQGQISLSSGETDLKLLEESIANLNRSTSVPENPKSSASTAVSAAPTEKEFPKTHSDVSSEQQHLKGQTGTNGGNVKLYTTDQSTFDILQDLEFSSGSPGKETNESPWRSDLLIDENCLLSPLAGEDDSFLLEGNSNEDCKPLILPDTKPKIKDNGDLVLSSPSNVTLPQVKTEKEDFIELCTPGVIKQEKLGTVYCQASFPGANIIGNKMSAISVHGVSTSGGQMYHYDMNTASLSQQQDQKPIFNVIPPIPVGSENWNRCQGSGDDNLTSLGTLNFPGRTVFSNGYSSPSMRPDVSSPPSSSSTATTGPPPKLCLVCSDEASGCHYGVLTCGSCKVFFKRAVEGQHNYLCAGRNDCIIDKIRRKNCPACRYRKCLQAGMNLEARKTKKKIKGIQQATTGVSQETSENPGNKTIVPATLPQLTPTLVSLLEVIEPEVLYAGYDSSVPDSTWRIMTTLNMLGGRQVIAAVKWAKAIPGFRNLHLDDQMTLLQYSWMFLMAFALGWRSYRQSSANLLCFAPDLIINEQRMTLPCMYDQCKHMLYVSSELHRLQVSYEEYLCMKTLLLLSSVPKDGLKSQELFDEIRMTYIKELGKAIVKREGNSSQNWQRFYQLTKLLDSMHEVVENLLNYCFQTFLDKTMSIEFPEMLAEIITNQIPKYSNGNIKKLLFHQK
X-box-binding protein 1 (Homo sapiens), sequence (P17861 whole entry, looked up): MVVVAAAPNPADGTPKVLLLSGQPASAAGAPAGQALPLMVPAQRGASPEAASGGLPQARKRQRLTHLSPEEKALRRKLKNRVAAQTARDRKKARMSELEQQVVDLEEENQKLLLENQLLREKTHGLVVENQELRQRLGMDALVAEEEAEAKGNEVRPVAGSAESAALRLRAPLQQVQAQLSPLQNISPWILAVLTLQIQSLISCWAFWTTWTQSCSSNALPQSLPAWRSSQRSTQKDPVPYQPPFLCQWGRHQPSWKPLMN

Cc1ccc(S)cc1
inactive: [1] | [2] | [4] | [5] | [6] | [7] | [8] | [9] | [10]
active: [3] 25.4 µM

O=C[C@@H](O)[C@H](O)[C@H](O)CO
inactive: [1] | [2] | [11] | [12] | [13] | [14] | [7] | [8] | [15] | [9] | [10]

CC1CCC2CC1C2(C)C (configuration not stated)
inactive: [1] | [2] | [11] | [12] | [4] | [5] | [6] | [9] | [10]

COc1ccc(Nc2ccccc2)c(C)c1
inactive: [1] | [2] | [16] | [12] | [17] | [18] | [5] | [7] | [8] | [9] | [10]
active: [3] 7.87 µM | [15] 143 µM

CCCCCCCCCCCCOCCO
inactive: [1] | [2] | [13] | [18] | [14] | [7] | [8] | [15] | [9]
active: [12] 55.5 µM | [10] 52.5 µM

Nc1ccc(S(N)(=O)=O)cc1
inactive: [1] | [2] | [11] | [12] | [13] | [7] | [15] | [9]

CC1CC(OC(=O)c2ccccc2O)CC(C)(C)C1 (configuration not stated)
active: [1] 181 µM | [14] 31.1 µM
inactive: [2] | [11] | [4] | [5] | [8] | [9]

CNCCO
inactive: [1] | [2] | [12] | [4] | [6] | [7] | [15] | [9]

C=C(C)C1CCC(C)CC1O (configuration not stated)
inactive: [1] | [2] | [12] | [4] | [13] | [14] | [5] | [6] | [7] | [8] | [9]

COCCCOc1ccnc(CS(=O)c2nc3ccccc3[nH]2)c1C (configuration not stated)
inactive: [1] | [2] | [16] | [12] | [17] | [18] | [7] | [8] | [15] | [9] | [10]
active: [14] 23.2 µM | [5] 27.9 µM

CCO[Si](CCCS)(OCC)OCC
inactive: [1] | [2] | [12] | [4] | [13] | [18] | [5] | [6] | [10]

CC(=O)Nc1ccc(CC(=O)O)cc1
inactive: [1] | [2] | [3] | [12] | [4] | [13] | [18] | [14] | [5] | [9] | [10]
